Reference: publication PMC7819943, “Rice protein-binding microarrays: a tool to detect cis-acting elements near promoter regions in rice”
The full ranking holds about 35,000 sequences; the median of “fluorescence intensity (a.u.)” is about 10,000, and the highest 2% start at about 52,000. This is one part of a sample in which the highest values are shown more often than they occur.

Target: T1, OsWOX13 (Oryza sativa, UniProt Q5QMM3 1-267)
T1 sequence: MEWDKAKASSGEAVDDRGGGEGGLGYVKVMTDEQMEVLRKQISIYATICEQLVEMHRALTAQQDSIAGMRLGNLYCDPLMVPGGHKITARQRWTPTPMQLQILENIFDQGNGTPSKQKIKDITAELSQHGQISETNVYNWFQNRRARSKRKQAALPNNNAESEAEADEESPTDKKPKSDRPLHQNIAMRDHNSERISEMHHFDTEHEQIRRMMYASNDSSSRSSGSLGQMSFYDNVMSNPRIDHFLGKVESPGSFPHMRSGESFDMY
Assay: protein-binding microarray (RPBM); PBS, 2% BSA, 51.3 ng/ul salmon testes DNA, 50 uM zinc acetate, 200 nM TF, 25 C, 1 h; high values mean tight binding
Conditions: protein: recombinant; tags: N-terminal polyhistidine and DsRed monomer fusion (pET32a); label: CyDye5-dUTP incorporated in the synthesized complementary strand; 3' TTTTT single-stranded linker to array surface; dsDNA, one strand shown
Procedure, shortened: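 Binding signal is defined as the fluorescence intensity of each feature in arbitrary units, read on an Axon 4000B scanner. Transcription factors with N-terminal polyhistidine and DsRed fusions came from E. coli BL21-CodonPlus and were purified on Ni–NTA. They were incubated at 200 nM for 1 h at 25 °C on a custom Agilent array that had been made double-stranded with Cy5-dUTP, with 50 µM zinc acetate present, and the array was washed.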

Row | Sequence | binding signal
1 | GTAATTATAATTTATTTTGTTATGAGTTGTTTTATCACTCCGGAGTCACCTAGTGCAG | 6220 fluorescence intensity (a.u.)
2 | TGGAAGAAATTGATGTAATGCTCTGGCCTTTTCATGGATACGGAGTCACCTAGTGCAG | 8100 fluorescence intensity (a.u.)
3 | AAATATTATAATTGATTGTCGATGAAACATCGGGTTGTACCGGAGTCACCTAGTGCAG | 46200 fluorescence intensity (a.u.)
4 | CGATCAATCTCTCTTTATTTATTTGCAGATCGATCAACCTCGGAGTCACCTAGTGCAG | 5760 fluorescence intensity (a.u.)
5 | GTAGTGAATGGCTGCCTAATTTTGTGCATTAACCATGGTGCGGAGTCACCTAGTGCAG | 5100 fluorescence intensity (a.u.)
6 | GAGTAATTTTCTACTGGTTTTAATAGTTGAAATAGCTGTTCGGAGTCACCTAGTGCAG | 3780 fluorescence intensity (a.u.)
7 | ATTGATAACGGCAGACTAACTGATACGACAGAGATGGTCACGGAGTCACCTAGTGCAG | 7620 fluorescence intensity (a.u.)
8 | GTCGAAAATTATATCGGAATTAGCAGAGTGTGGCATAGCACGGAGTCACCTAGTGCAG | 4260 fluorescence intensity (a.u.)
9 | GTACCAATTTAATTTATGTATCAATAAGAACATATCATGTCGGAGTCACCTAGTGCAG | 22800 fluorescence intensity (a.u.)
10 | CAGGTGCTCTAACTACTATGTAATTGAACCACTGACATGTCGGAGTCACCTAGTGCAG | 5510 fluorescence intensity (a.u.)
11 | ATGATTACTAAAACTGTACTTAAAGGCAATGGTTTCTGTACGGAGTCACCTAGTGCAG | 13900 fluorescence intensity (a.u.)
12 | ACTAATTTCATAACTCTCCTGGAAACCGTGAGATGAATCTCGGAGTCACCTAGTGCAG | 6360 fluorescence intensity (a.u.)
13 | TTATGATTATTTTAGAATTTTCAAAATCATGGAATATAATCGGAGTCACCTAGTGCAG | 7490 fluorescence intensity (a.u.)
14 | GCTAATACTTAATTAATCACGCGCTAATAGACCGCTCCGTCGGAGTCACCTAGTGCAG | 24500 fluorescence intensity (a.u.)
15 | ATCGTATCATTGATTTTCACTTAATATGGTGGACCCATCACGGAGTCACCTAGTGCAG | 12700 fluorescence intensity (a.u.)
16 | TGTTGTTAGATGATAAAACATGATTAATATTTTATGCGTGCGGAGTCACCTAGTGCAG | 3610 fluorescence intensity (a.u.)
17 | CAAAGATTTCACTGTTTAATCTAATCTTGTGGATTTTATGCGGAGTCACCTAGTGCAG | 3590 fluorescence intensity (a.u.)
18 | TAAAATAAATCAAATTAATACAAGTGAGATATCTTAGTAACGGAGTCACCTAGTGCAG | 6480 fluorescence intensity (a.u.)
19 | CCTAATTAATCCATGATTAGTCATAAGTGTTACAATAATCCGGAGTCACCTAGTGCAG | 55500 fluorescence intensity (a.u.)
20 | GCAATAATTAATAAGGCTCTAGGATAATTCAAATGGTTTTCGGAGTCACCTAGTGCAG | 9520 fluorescence intensity (a.u.)
21 | CCTGATTAATTGGGTCGTCGTTCCATTCCCAGCCGATCGACGGAGTCACCTAGTGCAG | 65200 fluorescence intensity (a.u.)
22 | ACTAATTGACTACTCCCTGAATTTAAAGTTGATGGTCAGTCGGAGTCACCTAGTGCAG | 61100 fluorescence intensity (a.u.)
23 | TCGTTCTTCATGGTTGGGGCTGATTAGGTTGATGAGATAGCGGAGTCACCTAGTGCAG | 3850 fluorescence intensity (a.u.)
24 | ATTTATGTAATTATCATTTATTTTATTGTAAATTTATTTACGGAGTCACCTAGTGCAG | 16300 fluorescence intensity (a.u.)
25 | ACTCACGCGCAATTAGCTGGTTTTGATGGGTCAGGAGGAACGGAGTCACCTAGTGCAG | 5020 fluorescence intensity (a.u.)
26 | GCTAAATTCCTATCAAATTCAAGTTTAACACATTACTGCGCGGAGTCACCTAGTGCAG | 13100 fluorescence intensity (a.u.)
27 | ACCAGGAAGTCATAAATTAATGGATCGAATATGACCTGCTCGGAGTCACCTAGTGCAG | 3160 fluorescence intensity (a.u.)

Row | Sequence | binding signal
28 | CGTAGAAGGGATTGGGTGAAATTACATGGGCATATAGGGACGGAGTCACCTAGTGCAG | 4240 fluorescence intensity (a.u.)
29 | TGAAATTAATTTGATGTGATAGATTTCTAGGTTTTCTTTGCGGAGTCACCTAGTGCAG | 64300 fluorescence intensity (a.u.)
30 | ACTCCTGACTTGATTGGCAGTGAGTTGCTCATCTGCCTAGCGGAGTCACCTAGTGCAG | 40300 fluorescence intensity (a.u.)
31 | CCCTCGCCTGGGCCGATCCCCATACATCCCGCGAGCGCGACGGAGTCACCTAGTGCAG | 3440 fluorescence intensity (a.u.)
32 | TGTTGGTGCTGTGATTAATTGGTAATCTGCTTTTACAAGCCGGAGTCACCTAGTGCAG | 19800 fluorescence intensity (a.u.)
33 | AGCCCGATAATTAGATTGATTATAGACATGACTACATATACGGAGTCACCTAGTGCAG | 18200 fluorescence intensity (a.u.)
34 | TATTATTTATTTTGTTTGTGATTTGCTTTGTTATTAATAGCGGAGTCACCTAGTGCAG | 8380 fluorescence intensity (a.u.)
35 | ATATTCAGCTGATTGGGGCATTGGGTATTTGCAGTGAGCACGGAGTCACCTAGTGCAG | 18500 fluorescence intensity (a.u.)
36 | GTGATGATTTATTTTCGAACTATCTAGCTATTTATCTAGACGGAGTCACCTAGTGCAG | 9370 fluorescence intensity (a.u.)
37 | TATTGATTTAATGAAACTAATTTGGTATTATAAATATTACCGGAGTCACCTAGTGCAG | 32200 fluorescence intensity (a.u.)
38 | TCTTGACACCGGCCGGATTGATCTATCATCCATCCATCGACGGAGTCACCTAGTGCAG | 12300 fluorescence intensity (a.u.)
39 | TTAAATTTAATTAAATTTAAAGCAGTTTGATTTTGACCAACGGAGTCACCTAGTGCAG | 56000 fluorescence intensity (a.u.)
40 | TAAATTGCGCAAAATTTATTCACGTAGATTAAGAGTCCATCGGAGTCACCTAGTGCAG | 10700 fluorescence intensity (a.u.)
41 | TCAATTAATTGATTTATAATGATTTGGTCTTATCAATCCCCGGAGTCACCTAGTGCAG | 53400 fluorescence intensity (a.u.)
42 | CCCTTACTGATTGGACGGTCCCGCGCATAAGCATGCGCACCGGAGTCACCTAGTGCAG | 27800 fluorescence intensity (a.u.)
43 | GTTCGATTGAGATAGCTCTTAACATCAGTGACTTCTAGCCCGGAGTCACCTAGTGCAG | 3800 fluorescence intensity (a.u.)
44 | TCTCGCTTCTGCCACTGCTGGCTGTGCTGCTTCCCTAGCTCGGAGTCACCTAGTGCAG | 65100 fluorescence intensity (a.u.)
45 | GAGAGAGAGATCAGCACATGATTGATTAAATATTAGCTTACGGAGTCACCTAGTGCAG | 19100 fluorescence intensity (a.u.)
46 | TTAAAATTAAACTTTTGCAGTCTTTCTAATTTGCCTCCTCCGGAGTCACCTAGTGCAG | 5220 fluorescence intensity (a.u.)
47 | CCTGATTGCGTGTTGATTTGACAATATGGTGCTACAGTAACGGAGTCACCTAGTGCAG | 54300 fluorescence intensity (a.u.)
48 | GTAATTGACAACTGACAACCGACAGTTATTGACTCATTCCCGGAGTCACCTAGTGCAG | 54900 fluorescence intensity (a.u.)
49 | TGCTCAATCACACACACACACGCGTGTAATATTAAGATTTCGGAGTCACCTAGTGCAG | 10500 fluorescence intensity (a.u.)
50 | TAATTAATTATAATTAATTAATCCTACTGGTGCTTTCCTTCGGAGTCACCTAGTGCAG | 54300 fluorescence intensity (a.u.)
51 | GCCCACTCATAATTTCTCCCTTGATTTGTAAAGAAATAAGCGGAGTCACCTAGTGCAG | 16000 fluorescence intensity (a.u.)
52 | AGTACTGTAGATAATAAAGTAAGTCACGAATAAAATAAATCGGAGTCACCTAGTGCAG | 50900 fluorescence intensity (a.u.)
53 | GGGGACATAAATCCTGATGATTTCCTCAACTTTGATCTTGCGGAGTCACCTAGTGCAG | 3630 fluorescence intensity (a.u.)
54 | ATGCTTTGATTGAAATCAAGTACTCTGAAGCTAGTCATTCCGGAGTCACCTAGTGCAG | 56700 fluorescence intensity (a.u.)
